Test results published in paper PMC12864922, “TDP-43 directly inhibits mRNA accumulation in neurites through modulation of mRNA stability”.
The full ranking holds about 9,900 sequences; the median of “r (bound/input frequency ratio)” is about 0.7, and the highest 2% start at about 6.5. The full list was thinned out, with the highest values kept by preference.

B1: ENSMUSG00000028439.214|Fam219a|183:189;217:221 (ssRNA)
RNA: GGGAGUUCUACAGUCCGACGAUCGCUUCGAUAUCCGCAUGCUAUCUGGAACCUGGGUUCUGGUCCCAGCCUCGGCAUUCUCCCUGAGCUCCUAAGCAAUUCCCAGGCUUCUCUAGGGCUUCAGUUCUCACAACUGGAAAAUAAAGAGUAGCUGACAUCACCGACAGAGUCUUUUCAUACCAGAAGGAAUUUCUUCACAGGAGUUUCUGCAAAAGACUAUGACAUCACACACACUGUGGUCUCACGAGGUACCUGGAGGUCAUACUGCACGGACAUGGGAAGUACGUGAAGAUUUAUUUCGGGACUCUUGCGGUCGCACUAGUGUGGAAUUCUCGGGUGUCAAGG
B2: ENSMUSG00000004113.200|Cacna1b|94:98 (ssRNA)
RNA: GGGAGUUCUACAGUCCGACGAUCGCUUCGAUAUCCGCAUGCUACCUGAUCUCUGGCUCUGAGCAUCGUGGAUGAGGUACGGCCUCAGGAAGCAUCGGGUGGAUUGGGUGGGAGCUGCUCAGAGCAGCACGGGGGCUACACACUUAGGGACAUUGACAGUGUCCAUCAGCAUGUCAGAGAAGCAGCUGUAGUGCCCGUGUUUCUCCCUGAGUCAUGGGUUCUGAAGAAGCCAGAGCGGCACAAUGCGUGCUUGCAUGAGGCACUUUCAGCCUUUUUAAAUCUGACUCUCAGGGAUGGGAUGCCUCUCUUGCGGUCGCACUAGUGUGGAAUUCUCGGGUGUCAAGG
B3: ENSMUSG00000090935.682|Synj2bp (ssRNA)
RNA: GGGAGUUCUACAGUCCGACGAUCGCUUCGAUAUCCGCAUGCUAACUGUCAGGAGCUCUCUCUCUCUGCUUAGAAUCAUCCAGACAGCGGGCUGGUCAGCCCACAUUAAAUAAGAACAUGUGGGACUAGAAUUCAGUCAACAAUGACAUGUUUCAUCAGGUGGUUAAAAUGUACAGAUUCUGUUGGAAAUGUUCCAUGGUAUUUCAAUAGCCAGAAUGAAGAACUGGGCUAAGUCCAGAGCUCUGCUCUCUGAGCAUCUGCCCCAGAUACAGAGGCAGAGUAUGAAGUGGAACAUUGUUUUAUUCUCUUGCGGUCGCACUAGUGUGGAAUUCUCGGGUGUCAAGG
B4: ENSMUSG00000029028.246|Lrrc47|180:184 (ssRNA)
RNA: GGGAGUUCUACAGUCCGACGAUCGCUUCGAUAUCCGCAUGCUAUCCUCGUGGCAGACCCUGGACAACGCUGGUAGCUGUUCUCCAUGAGACACGGCUGCUCACAGGUCCCUUUGAGUGGCUGUGGCAAGUACUCACCUACUAAGUGUUUAGGGUGGAGCUAUCCUGUGCUCACCCUGUCUCCCCCCAGUUCCUGCUGUUCCCUCCAGCCCAGCCCAGCCCAGCACACAGAUUCAUUGAGAUUUUUGAAACUGUUUUUACAGAUUCAAGCAGAACGCCUCUUUGUUCUAAUAAAAACCCUUGGUCUCUUGCGGUCGCACUAGUGUGGAAUUCUCGGGUGUCAAGG

The binders below were run against TDP-43 (Homo sapiens, UniProt Q13148 1-414) (assay: RNA Bind-n-Seq with designed 260-mer pool; 25 mM Tris-HCl, 150 mM KCl, 3 mM MgCl2, BSA (printed 500 mg/mL), 20 units/mL SUPERase IN; pH not stated; 500 nM RNA pool, 1 h, 4 C; TDP-43 5, 50, 500 nM; high values mean tight binding). Conditions: protein: recombinant; tags: SBP (GST cleaved off with PreScission; pGEX-GST-SBP).
Chain of TDP-43 (Q13148 whole entry): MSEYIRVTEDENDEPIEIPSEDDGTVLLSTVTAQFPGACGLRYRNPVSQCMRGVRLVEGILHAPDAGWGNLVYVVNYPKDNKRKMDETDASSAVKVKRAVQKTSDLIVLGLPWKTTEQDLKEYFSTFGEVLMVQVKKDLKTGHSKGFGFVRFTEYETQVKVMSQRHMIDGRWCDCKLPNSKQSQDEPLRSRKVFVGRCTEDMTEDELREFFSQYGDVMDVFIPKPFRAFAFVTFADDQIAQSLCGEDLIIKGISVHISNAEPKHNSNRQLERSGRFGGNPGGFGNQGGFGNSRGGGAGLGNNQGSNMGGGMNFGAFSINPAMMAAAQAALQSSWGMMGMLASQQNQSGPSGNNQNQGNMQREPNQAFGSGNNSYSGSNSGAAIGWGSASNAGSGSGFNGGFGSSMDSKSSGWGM
Method in brief: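 The incubation lasted 1 h at 4 °C and used 500 nM of an in vitro-transcribed 260-nt 3′ UTR oligo pool with recombinant SBP-tagged TDP-43 at 5, 50 or 500 nM immobilized on streptavidin beads. It took place in 25 mM Tris-HCl, 150 mM KCl, 3 mM MgCl2, BSA and SUPERase IN. Bound RNA was washed, eluted with biotin, converted to cDNA, PCR-amplified and sequenced to give R, each oligo's normalized abundance in the bound sample divided by that in input. Two independent protein batches provided the duplicates.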
For B1, the binding signal was 0.393 R (bound/input frequency ratio). With B2 the binding signal was 0.929 R (bound/input frequency ratio). B3 was tested, and the binding signal was 0.473 R (bound/input frequency ratio). For B4, the binding signal was 0.573 R (bound/input frequency ratio).
